Data on 37 compounds can be found in PubChem BioAssay (NCI).

The panel holds about 83,000 compounds, 20% with a hit somewhere; the sample as a whole holds those more often.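 Method: cells in 96-well plates; compound added at one concentration; 48 h incubation; percent growth measured; values under 10 scored active.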 Calls of active or inactive are those of the source.

For one assay, the system named is COLO 205 colon. Briefly: NCI-60 one-dose screen, 48 h (100 = growth as untreated, 0 = no growth, -100 = all killed). Particulars: 10 µM unless noted.
`Cc1ccc2c(c1)C(=O)/C(=C/c1ncc([N+](=O)[O-])n1C)O2`: the growth is -74.8% (active).

In the case of `CCCc1nn(C)c2c(=O)[nH]c(-c3cc(S(=O)(=O)N4CCN(C)CC4)ccc3OCC)nc12`, the growth is 99.8% (inactive).

For `Cc1ccc(NC(=O)Nc2ccc(-c3cccnc3)cc2N2CCC(CO)CC2)cc1`, the growth was 31.5% (inactive).

Take `O=C(Nc1cccc([N+](=O)[O-])c1)c1cccc(C(=O)Nc2cccc([N+](=O)[O-])c2)c1`: the growth is 120% (inactive).

Take `O=C(Nc1nc(-c2ccccc2)cs1)c1cc(O)c(O)c(O)c1`: the growth was 84.5% (inactive).

On to `CC(C)(C)c1ccc(C(O)CCCN2CCC(C(O)(c3ccccc3)c3ccccc3)CC2)cc1` (centres undefined), for which the growth is -86.9% (active).

For `Cc1cc(=O)n2n1-c1ccc(Cl)cc1NC(=O)C2`, the growth was 115% (inactive).

Regarding `CC(=O)NC1(C(=O)O)CCCC1`, the growth was 125% (inactive).

As to `Nc1nc(N)c([N+](=O)[O-])c(=O)[nH]1`, the growth was 109% (inactive).

Consider `COc1ccc2nc(NC(=O)c3cc(-c4ccc(F)cc4)n4nc(-c5ccccc5)cc4n3)sc2c1`, for which the growth is 76.3% (inactive).

Turning to `Cc1ccc2c(c1)O/C(=C\c1ccc([N+](=O)[O-])o1)C2=O`, the growth was -41.8% (active).

As for `CCOC(=O)c1c2c(c(C)n1Cc1ccc(OC)cc1)-c1nc(N)ncc1CC2`, the growth was 116% (inactive).

Regarding `COc1cc2c(-c3nc4cc(Cl)c(F)cc4s3)cc(=O)oc2c(C)c1OC`, the growth is -46.6% (active).

As to `COc1cc(C(=O)/C=C/c2cccnc2Nc2ccccc2)cc(OC)c1OC`, the growth is -87.5% (active).

For `O=C(C(Br)Br)C(Br)C(Br)c1ccccc1` (centres undefined), the growth is 4.54% (active).

In the case of `CC/C=C\C=C/C(=O)N/C=C/CC1Cc2cccc(O)c2C(=O)O1` (centres undefined), the growth is 94.2% (inactive).

With `c1ccc2cc(C[n+]3ccn(CCCCCCCn4cc[n+](Cc5ccc6ccccc6c5)c4)c3)ccc2c1`, the growth is 20% (inactive).

Turning to `Nc1ccc2c3c(cccc13)-c1ccccc1-2`, the growth is 96.5% (inactive).

As to `Clc1ccc([C@@H]2C[C@@H]3Cc4cc(Br)c5ccccc5c4N2O3)c(Cl)c1`, the growth was 98.4% (inactive).

Regarding `Cc1nn(-c2ccc(Br)cc2)c2nc3c(nc12)C(=O)C(=O)c1ccccc1-3`, the growth is 89.6% (inactive).

As for `COc1ccc(OC)c2c1[nH]c(=O)c1c3ccccc3cn21`, the growth was -91.1% (active).

As for `O=C(NCCCO)c1cc(Cl)ccc1O`, the growth is 25% (inactive).

Consider `COc1ccc(C2=NN(C(C)=O)C(c3cc(OC)c(OC)c(OC)c3)C2)cc1` (centres undefined), for which the growth was 108% (inactive).

Turning to `CC(=O)O[C@H]1C(=O)[C@@]2(C)C([C@H](OC(=O)c3ccccc3)[C@]3(O)C[C@H](OC(=O)[C@H](O)[C@@H](NC(=O)c4ccccc4)c4ccccc4)C(C)=C1C3(C)C)[C@]1(OC(C)=O)CO[C@@H]1C[C@@H]2O` (some centres undefined), the growth was 1.91% (active).

Turning to `O=C(Nc1nc(-c2ccc(Cl)cc2)cs1)c1cc(O)c(O)c(O)c1`, the growth is 77.6% (inactive).

Take `CCCCN(CCCC)CCCOC(=O)c1ccc(N)cc1`: the growth is 57.3% (inactive).

Consider `CCCCCCCCCCC[C@@H](C[C@H]1OC(=O)[C@H]1CCCCCC)OC(=O)[C@@H](CC(C)C)NC=O`, for which the growth is 81% (inactive).

On to `O=C1Nc2ccccc2C12Nc1cc(Cl)ccc1S2` (centres undefined), for which the growth is 98.3% (inactive).

With `CCOc1cc(C(C)(C)C)ccc1C1=N[C@H](c2ccc(Cl)cc2)[C@H](c2ccc(Cl)cc2)N1C(=O)N1CCN(CC#Cc2cccc3c2CN([C@@H]2CCC(=O)NC2=O)C3=O)CC1`, the growth is 8.66% (active).

For the compound `CN(CCOc1ccc(CC2SC(=O)NC2=O)cc1)c1ccccn1` (centres undefined), the growth was 82.7% (inactive).

Regarding `C[C@]12CC[C@@H]3c4ccc(O)cc4CC[C@H]3[C@@H]1CC[C@@H]2NS(=O)(=O)c1cccc(Br)c1`, the growth is 64.7% (inactive).

For the compound `Clc1cc(Cl)c(OCC#CI)cc1Cl`, the growth is 5.9% (active).

In the case of `O=C(Nc1cccc(C(F)(F)F)c1)Nc1ccc(OCc2nnc(-c3ccc(Cl)cc3)o2)c(F)c1`, the growth was 66.5% (inactive).

Turning to `CCCn1cnc2c1c(=O)n(CCCCC(C)=O)c(=O)n2C`, the growth is 104% (inactive).

For the compound `N=c1ccn2c(n1)O[C@@H]1[C@@H](O)[C@H](CO)O[C@@H]12`, the growth was 49.3% (inactive).

In the case of `CCCCCCCCCCCCCCCCCc1nccn1CCO`, the growth is 19% (inactive).

For the compound `Nc1ccc(C2=Nc3cccc4cccc(c34)S2)cc1`, the growth is 100% (inactive).

For a further assay, the system named is DU-145 prostate. Described as above. To be noted: 10 µM unless noted.
As for `Cc1ccc2c(c1)C(=O)/C(=C/c1ncc([N+](=O)[O-])n1C)O2`, the growth is -25.9% (active).

For the compound `CCCc1nn(C)c2c(=O)[nH]c(-c3cc(S(=O)(=O)N4CCN(C)CC4)ccc3OCC)nc12`, the growth is 113% (inactive).

Take `Cc1ccc(NC(=O)Nc2ccc(-c3cccnc3)cc2N2CCC(CO)CC2)cc1`: the growth is 29.8% (inactive).

Turning to `O=C(Nc1cccc([N+](=O)[O-])c1)c1cccc(C(=O)Nc2cccc([N+](=O)[O-])c2)c1`, the growth was 84.5% (inactive).

`O=C(Nc1nc(-c2ccccc2)cs1)c1cc(O)c(O)c(O)c1`: the growth is 57.7% (inactive).

As for `CC(C)(C)c1ccc(C(O)CCCN2CCC(C(O)(c3ccccc3)c3ccccc3)CC2)cc1` (centres undefined), the growth was -75.7% (active).

Take `Cc1cc(=O)n2n1-c1ccc(Cl)cc1NC(=O)C2`: the growth was 111% (inactive).

As to `CC(=O)NC1(C(=O)O)CCCC1`, the growth is 126% (inactive).

With `Nc1nc(N)c([N+](=O)[O-])c(=O)[nH]1`, the growth was 113% (inactive).

For the compound `COc1ccc2nc(NC(=O)c3cc(-c4ccc(F)cc4)n4nc(-c5ccccc5)cc4n3)sc2c1`, the growth was 78.1% (inactive).

As for `Cc1ccc2c(c1)O/C(=C\c1ccc([N+](=O)[O-])o1)C2=O`, the growth is -1.53% (active).

As to `CCOC(=O)c1c2c(c(C)n1Cc1ccc(OC)cc1)-c1nc(N)ncc1CC2`, the growth was 116% (inactive).

On to `COc1cc2c(-c3nc4cc(Cl)c(F)cc4s3)cc(=O)oc2c(C)c1OC`, for which the growth is -85.3% (active).

With `COc1cc(C(=O)/C=C/c2cccnc2Nc2ccccc2)cc(OC)c1OC`, the growth was -98.9% (active).

Regarding `O=C(C(Br)Br)C(Br)C(Br)c1ccccc1` (centres undefined), the growth was 87.4% (inactive).

In the case of `CC/C=C\C=C/C(=O)N/C=C/CC1Cc2cccc(O)c2C(=O)O1` (centres undefined), the growth is 76.4% (inactive).

Turning to `c1ccc2cc(C[n+]3ccn(CCCCCCCn4cc[n+](Cc5ccc6ccccc6c5)c4)c3)ccc2c1`, the growth was 49.2% (inactive).

Consider `Nc1ccc2c3c(cccc13)-c1ccccc1-2`, for which the growth was 109% (inactive).

Regarding `Clc1ccc([C@@H]2C[C@@H]3Cc4cc(Br)c5ccccc5c4N2O3)c(Cl)c1`, the growth is 93.3% (inactive).

Regarding `Cc1nn(-c2ccc(Br)cc2)c2nc3c(nc12)C(=O)C(=O)c1ccccc1-3`, the growth is 124% (inactive).

In the case of `COc1ccc(OC)c2c1[nH]c(=O)c1c3ccccc3cn21`, the growth is -65% (active).

Take `O=C(NCCCO)c1cc(Cl)ccc1O`: the growth was 36.1% (inactive).

`COc1ccc(C2=NN(C(C)=O)C(c3cc(OC)c(OC)c(OC)c3)C2)cc1` (centres undefined): the growth is 107% (inactive).

As for `CC(=O)O[C@H]1C(=O)[C@@]2(C)C([C@H](OC(=O)c3ccccc3)[C@]3(O)C[C@H](OC(=O)[C@H](O)[C@@H](NC(=O)c4ccccc4)c4ccccc4)C(C)=C1C3(C)C)[C@]1(OC(C)=O)CO[C@@H]1C[C@@H]2O` (some centres undefined), the growth was -36.8% (active).

As to `O=C(Nc1nc(-c2ccc(Cl)cc2)cs1)c1cc(O)c(O)c(O)c1`, the growth was 35.8% (inactive).

With `CCCCN(CCCC)CCCOC(=O)c1ccc(N)cc1`, the growth was 88.2% (inactive).

In the case of `CCCCCCCCCCC[C@@H](C[C@H]1OC(=O)[C@H]1CCCCCC)OC(=O)[C@@H](CC(C)C)NC=O`, the growth is 92.2% (inactive).

Turning to `O=C1Nc2ccccc2C12Nc1cc(Cl)ccc1S2` (centres undefined), the growth is 85.9% (inactive).

`CCOc1cc(C(C)(C)C)ccc1C1=N[C@H](c2ccc(Cl)cc2)[C@H](c2ccc(Cl)cc2)N1C(=O)N1CCN(CC#Cc2cccc3c2CN([C@@H]2CCC(=O)NC2=O)C3=O)CC1`: the growth was 57.1% (inactive).

For `CN(CCOc1ccc(CC2SC(=O)NC2=O)cc1)c1ccccn1` (centres undefined), the growth is 107% (inactive).

Take `C[C@]12CC[C@@H]3c4ccc(O)cc4CC[C@H]3[C@@H]1CC[C@@H]2NS(=O)(=O)c1cccc(Br)c1`: the growth is 75% (inactive).

As to `Clc1cc(Cl)c(OCC#CI)cc1Cl`, the growth was 86.8% (inactive).

Regarding `O=C(Nc1cccc(C(F)(F)F)c1)Nc1ccc(OCc2nnc(-c3ccc(Cl)cc3)o2)c(F)c1`, the growth was 88.1% (inactive).

For `CCCn1cnc2c1c(=O)n(CCCCC(C)=O)c(=O)n2C`, the growth is 118% (inactive).

As for `N=c1ccn2c(n1)O[C@@H]1[C@@H](O)[C@H](CO)O[C@@H]12`, the growth was 51.4% (inactive).

Take `CCCCCCCCCCCCCCCCCc1nccn1CCO`: the growth was 90% (inactive).

`Nc1ccc(C2=Nc3cccc4cccc(c34)S2)cc1`: the growth was 98.2% (inactive).
